# According to PubChem BioAssay AID463187 (University of Pittsburgh Molecular Library Screening Center, 2010):
# Among all 220,000 compounds or so, about 1,500 (0.68%) were called active. Shown is part of a subset that was picked to be rich in actives. A number with no mark means an inactive call.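 How the source made its calls: active means Hck-Nef kinase inhibition above about 50% (limit read from the data); inactive means inhibition below that limit.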
# Target: Tyrosine-protein kinase HCK (Homo sapiens) (UniProt P08631)
# Test: inhibitors of Nef-activated human Hck kinase, primary screen, biochemical, Z-Lyte FRET, 384-well, Hck-YEEI (AID 463187);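 further: 0% = DMSO with Hck plus Nef and 100% = Hck alone without Nef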
# Settings: Recombinant Hck-YEEI plus Nef, Z-Lyte FRET kinase assay; at 20 µM; active compounds read high
# Chain of Tyrosine-protein kinase HCK (Homo sapiens) (P08631 whole entry, looked up): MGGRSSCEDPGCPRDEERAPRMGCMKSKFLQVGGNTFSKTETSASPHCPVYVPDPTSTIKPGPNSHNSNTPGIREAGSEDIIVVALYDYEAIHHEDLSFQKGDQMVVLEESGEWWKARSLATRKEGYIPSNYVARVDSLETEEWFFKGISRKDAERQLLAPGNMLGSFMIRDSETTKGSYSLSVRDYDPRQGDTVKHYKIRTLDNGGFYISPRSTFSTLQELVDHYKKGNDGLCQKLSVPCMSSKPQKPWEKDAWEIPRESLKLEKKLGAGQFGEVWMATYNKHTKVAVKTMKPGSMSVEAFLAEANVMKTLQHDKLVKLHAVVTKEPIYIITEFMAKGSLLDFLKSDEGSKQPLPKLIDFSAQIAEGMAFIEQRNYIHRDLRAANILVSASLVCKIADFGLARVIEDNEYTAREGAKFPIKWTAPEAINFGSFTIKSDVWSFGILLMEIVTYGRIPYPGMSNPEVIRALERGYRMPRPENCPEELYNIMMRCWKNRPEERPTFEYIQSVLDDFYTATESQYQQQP
row,Structure (SMILES),inhibition
1,Cc1cccc(N2C(=O)NC(=O)/C(=C\c3cnn(-c4ccccc4)c3)C2=O)c1,5.24%
2,COc1cc(Cn2c(N)c(C(=O)NCc3ccco3)c3nc4ccccc4nc32)cc(OC)c1OC,66.7% (active)
3,O=C1NC(=O)N(c2ccccc2)C(=O)/C1=C/c1ccc([N+](=O)[O-])s1,20.3%
4,O=C1NC(=O)N(Cc2ccco2)C(=O)/C1=C\c1ccc(-c2ccc(F)cc2)o1,59.4% (active)
5,O=C(N/N=C/c1c(O)n(Cc2ccccc2)c(=O)[nH]c1=O)c1ccccc1,1.83%
6,COc1cccc(N2C(=O)NC(=O)/C(=C\c3ccc([N+](=O)[O-])s3)C2=O)c1,92.8% (active)
7,Cc1cccc(NC(=O)OC2CN3CCC2CC3)c1 (stereo not given),13.5%
8,Cc1cc(/C=C2/C(=O)NC(=O)N(Cc3ccco3)C2=O)c(C)n1-c1ccc(C(=O)O)cc1,49.2%
9,O=C1NC(=O)N(Cc2ccco2)C(=O)/C1=C\c1cccn1CCOc1ccccc1,27.2%
10,CSc1nc2ccc(C)cc2c(=O)n1-c1cccnc1,4.59%
11,CCOC(=O)c1c(N)n(CCN2CCOCC2)c2nc3ccccc3nc12,-2.81%
12,O=C(Cn1c(=O)n(CC2CS2)c2ccccc21)N1CCCCC1 (stereo not given),-9.69%
13,CC1=C(C(=O)Nc2ccccc2)S(=O)(=O)CCO1,26.8%
14,CCOC(=O)c1c(N)n(Cc2ccccc2)c2nc3ccccc3nc12,9.2%
15,CNC(=O)O/N=C(\N)Cc1csc2ccccc12,13.9%
